# Results filed as inconclusive are left out. Where a call stands in place of a potency, no number is given. Calls of active or inactive are those of the source. Unless noted, calls come from the whole dose curve; as a rule, active = well fitted curve in the direction sought with a large enough effect; inconclusive = small, poorly fitted or top-dose-only effect, or another doubt; inactive = no such curve, though single readings can be large; an effect the other way counts as inactive or inconclusive.
# Experiments:
# [1] = molecular target: Cytochrome P450 3A4 (Homo sapiens) (UniProt P08684); assay: qHTS Assay for Inhibitors and Substrates of Cytochrome P450 3A4 (AID 884); note: nearly all actives have a fitted effect of over 50% in size; note: potency is the fitted concentration of half-maximal effect
# Sequence of Cytochrome P450 3A4 (Homo sapiens) (P08684 whole entry, looked up): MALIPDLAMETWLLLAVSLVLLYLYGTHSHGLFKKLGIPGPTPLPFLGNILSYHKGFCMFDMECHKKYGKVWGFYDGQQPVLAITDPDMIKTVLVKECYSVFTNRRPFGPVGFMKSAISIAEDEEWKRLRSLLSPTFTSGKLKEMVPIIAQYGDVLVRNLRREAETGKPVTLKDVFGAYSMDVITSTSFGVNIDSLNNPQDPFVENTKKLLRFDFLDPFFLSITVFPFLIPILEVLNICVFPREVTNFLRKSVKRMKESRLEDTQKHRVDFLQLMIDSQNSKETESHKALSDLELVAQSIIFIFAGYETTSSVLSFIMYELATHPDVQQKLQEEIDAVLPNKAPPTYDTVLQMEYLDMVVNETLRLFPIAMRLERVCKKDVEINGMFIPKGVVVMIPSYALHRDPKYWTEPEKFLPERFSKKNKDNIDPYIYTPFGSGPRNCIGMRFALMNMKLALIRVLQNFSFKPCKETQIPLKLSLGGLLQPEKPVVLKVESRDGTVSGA
# Outline: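 Luminescent readout of luciferin produced by CYP3A4 (20 nM) dealkylation of Luciferin-PPXE, 25 uM (its KM). NADPH-driven reaction ran 60 min at RT after 10 min compound preincubation; data scaled to 57 uM ketoconazole as 100% inhibition.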
# [2] = Confirmation and Secondary Assay for Modulators of Hemoglobin Beta Chain Splicing at IVS2 654 locus (AID 910);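 note: HeLa cells stably carrying EGFP split by mutant beta-globin IVS2-654 intron; per-well total GFP intensity by laser scanning cytometry after 2-day treatment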
# Outline: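 Readout: per-well total peak green fluorescence (488 nm ex, 500–520 nm em) from objects 5–250 µm, reflecting correct splicing of an EGFP-654 reporter. Compounds were applied for 2 days at 37 °C to overnight-plated HeLa EGFP-654 cells; controls were DMSO and 500 nM IVS2-654 PNA.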
# [3] = molecular target: Guanine nucleotide-binding protein G(i) subunit alpha-1 (Homo sapiens) (UniProt P63096); assay: qHTS Assay for Inhibitors of RGS12 GoLoco Motif Activity (Green Fluorophore) (AID 879);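 note: negative values mean loss of peptide binding seen as reduced polarization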
# Sequence of Guanine nucleotide-binding protein G(i) subunit alpha-1 (Homo sapiens) (P63096 whole entry, looked up): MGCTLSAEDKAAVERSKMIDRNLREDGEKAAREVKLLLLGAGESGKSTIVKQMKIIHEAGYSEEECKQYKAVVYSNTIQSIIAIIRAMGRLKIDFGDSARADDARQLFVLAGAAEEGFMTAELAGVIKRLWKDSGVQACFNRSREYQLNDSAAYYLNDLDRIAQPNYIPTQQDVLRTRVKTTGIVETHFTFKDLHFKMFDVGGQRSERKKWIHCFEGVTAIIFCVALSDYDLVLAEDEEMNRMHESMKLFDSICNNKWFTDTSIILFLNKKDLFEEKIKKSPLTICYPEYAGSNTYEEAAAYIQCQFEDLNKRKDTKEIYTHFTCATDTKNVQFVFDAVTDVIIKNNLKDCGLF
# Outline: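 A drop in FITC polarization marked displacement of the FITC-tagged RGS12 GoLoco peptide (10 nM) from Gαi1 (50 nM). Compounds were incubated 10 min at room temperature in Tris pH 7.5 buffer containing 150 mM NaCl, 0.1 mM GDP and 0.05% NP40; unlabeled peptide titration served as control.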
# [4] = molecular target: Cytochrome P450 3A4 (Homo sapiens) (UniProt P08684); assay: qHTS Assay for Activators of Cytochrome P450 3A4 (AID 885); note: nearly all actives have a fitted effect of over 65% in size
# Outline: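 CYP3A4 activity: Luciferin-PPXE O-dealkylation, 25uM substrate, 200mM KPO4, RT throughout. Read-out is luciferase luminescence; higher values reflect activation.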
# [5] = Cellular Toxicity (caspase-3) N2a (AID 665);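 note: compound exposure lasted 16 h at 37 °C before readout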
# Outline: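 Caspase-3/7 activation measured as luminescence from Caspase-Glo reagent (1 h, room temperature) after 16 h compound exposure of mouse N2a cells. AC50 values from Hill-equation concentration-response, scaled between DMSO and 10 uM staurosporine.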
# [6] = Cellular Toxicity (caspase-3) Renal Proximal Tubule (AID 667);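 note: cells exposed to compound for 16 hours at 37 °C before detection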
# Outline: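 AC50 derived by standard Hill fit of concentration-response data, normalized between DMSO basal and 10 uM staurosporine as 100% stimulation. Cells: primary rat kidney proximal tubule, 16 h treatment at 37 °C.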
# [7] = molecular target: Cytochrome P450 2C9 (Homo sapiens) (UniProt P11712); assay: qHTS Assay for Inhibitors and Substrates of Cytochrome P450 2C9 (AID 883); note: nearly all actives have a fitted effect of over 60% in size; note: potency is the fitted concentration of half-maximal effect
# Sequence of Cytochrome P450 2C9 (Homo sapiens) (P11712 whole entry, looked up): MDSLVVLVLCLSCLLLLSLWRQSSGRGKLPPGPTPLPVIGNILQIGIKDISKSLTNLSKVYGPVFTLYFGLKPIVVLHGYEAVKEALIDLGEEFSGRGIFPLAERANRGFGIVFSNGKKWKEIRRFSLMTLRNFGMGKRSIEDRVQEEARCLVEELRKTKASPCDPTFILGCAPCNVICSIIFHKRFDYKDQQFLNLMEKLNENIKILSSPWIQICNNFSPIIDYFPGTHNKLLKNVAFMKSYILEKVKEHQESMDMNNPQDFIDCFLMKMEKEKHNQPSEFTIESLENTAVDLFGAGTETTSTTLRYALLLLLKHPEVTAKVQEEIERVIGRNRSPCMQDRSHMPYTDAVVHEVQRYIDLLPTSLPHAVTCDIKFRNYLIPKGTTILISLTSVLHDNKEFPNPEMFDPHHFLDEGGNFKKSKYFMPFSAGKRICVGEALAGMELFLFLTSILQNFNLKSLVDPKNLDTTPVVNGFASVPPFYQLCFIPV
# Outline: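 Luminescent read-out of deoxyluciferin hydroxylation, normalized to 57uM sulphaphenazole (AC100). Reaction: 10nM enzyme, 100uM Luciferin-H (equal to KM), 25mM KPO4, 10 min compound preincubation, then 60 min with NADPH regeneration, both at 37C.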
# [8] = molecular target: Cytochrome P450 2D6 (Homo sapiens) (UniProt P10635); assay: qHTS Assay for Inhibitors and Substrates of Cytochrome P450 2D6 (AID 891); details: recombinant CYP2D6, luciferin-ME EGE luminescence; note: potency is the fitted concentration of half-maximal effect; nearly all actives have a fitted effect of over 60% in size
# Sequence of Cytochrome P450 2D6 (Homo sapiens) (P10635 whole entry, looked up): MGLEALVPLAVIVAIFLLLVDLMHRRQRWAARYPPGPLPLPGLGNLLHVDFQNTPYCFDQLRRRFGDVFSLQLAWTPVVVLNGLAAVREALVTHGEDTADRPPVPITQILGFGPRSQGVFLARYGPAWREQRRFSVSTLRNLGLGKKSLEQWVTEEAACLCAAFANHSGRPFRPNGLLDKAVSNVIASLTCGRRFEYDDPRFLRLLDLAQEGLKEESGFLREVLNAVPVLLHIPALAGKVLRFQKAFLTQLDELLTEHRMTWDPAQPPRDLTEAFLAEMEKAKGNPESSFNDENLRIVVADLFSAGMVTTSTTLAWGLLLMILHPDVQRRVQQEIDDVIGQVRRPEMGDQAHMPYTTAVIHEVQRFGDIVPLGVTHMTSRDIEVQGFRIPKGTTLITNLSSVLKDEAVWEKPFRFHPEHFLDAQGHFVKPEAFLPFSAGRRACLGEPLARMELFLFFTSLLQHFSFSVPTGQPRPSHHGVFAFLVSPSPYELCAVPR
# Outline: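 Luminescent read-out of luciferin formed by 5 nM human CYP2D6 demethylating 30 uM Luciferin-ME EGE (Km level) over 60 min at room temperature after NADPH regeneration addition. Data normalized to full inhibition by 1.43 uM quinidine.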
# [9] = qHTS Assay for Identification of Small Molecule Antagonists for NFkB Signaling Pathway (AID 895; active = well fitted inhibition curve with a large enough effect in the signal ratio, with a control signal flat, not every such curve was filed as active; the % refers to the signal ratio)
# Outline: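 Beta-lactamase reporter read-out (460 and 530 nm emission ratio, 405 nm excitation, 2 hrs substrate loading RT) after 5 hr stimulation with 10 pM TNF alpha in compound-treated NFkB-bla ME-180 cells in low-serum medium.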
structure (smiles),measurement,setting,value
Cc1ncc(CO)c(C=O)c1O,Potency,[1],inactive
CN(C)C(=O)Nc1ccc(Cl)c(Cl)c1,Potency,[1],inactive
same,outcome,[2],inactive
NS(=O)(=O)Cc1noc2ccccc12,outcome,[3],inactive
same,outcome,[4],inactive
COc1ccc(C(=O)c2ccccc2)c(O)c1,outcome,[5],inactive
same,outcome,[6],inactive
same,Potency,[1],inactive
same,outcome,[2],inactive
COc1ccccc1N1CCN(CCCCNC(=O)c2ccc(-c3ccc(C(C)=O)cc3)cc2)CC1,Potency,[7],inactive
COc1ccc(-c2cc(C(F)F)nn2-c2ccc(S(N)(=O)=O)cc2)cc1F,Potency,[1],inactive
same,outcome,[2],inactive
C[C@H]1[C@H]2CC[C@H]3[C@@H]4CC=C5C[C@@H](N(C)C)CC[C@]5(C)[C@H]4CC[C@]23CN1C,Potency,[1],inactive
CN1CCC[C@@H]1CCO[C@](C)(c1ccccc1)c1ccc(Cl)cc1,outcome,[3],inactive
same,outcome,[4],inactive
CCCN(CCC)S(=O)(=O)c1ccc(C(=O)O)cc1,outcome,[5],inactive
same,outcome,[6],inactive
same,Potency,[1],inactive
same,outcome,[2],inactive
COc1ccc(CN(CCN(C)C)c2ncccn2)cc1,Potency,[1],inactive
same,outcome,[2],inactive
O=C(CCCN1CC=C(n2c(=O)[nH]c3ccccc32)CC1)c1ccc(F)cc1,Potency,[7],inactive
same,outcome,[4],inactive
same,Potency,[8],3.16 µM (active)
same,outcome,[2],inactive
O=C1C(=O)c2ccccc2C(O)=C1C1CCC(c2ccc(Cl)cc2)CC1 (stereo unspecified),Potency,[7],2 µM (active)
same,Potency,[1],inactive
same,outcome,[2],inactive
COc1cc(C(=O)NCc2ccc(OCCN(C)C)cc2)cc(OC)c1OC,outcome,[7],inactive
same,outcome,[2],inactive
COP(=O)(OC)OC(c1ccc(Cl)cc1)P(=O)(OC)OC (stereo unspecified),Potency,[1],inactive
NCCNc1cccc2ccccc12,outcome,[5],inactive
same,outcome,[6],inactive
same,Potency,[1],inactive
C/C=C/c1ccc(O)c(OC)c1,outcome,[5],inactive
same,outcome,[6],inactive
same,Potency,[1],inactive
CN=C(N)NCCC[C@H](N)C(=O)O,outcome,[3],inactive
same,outcome,[9],inactive
O=C1C(O)=C(O)C(=O)C(O)=C1O,Potency,[1],inactive
same,outcome,[2],inactive
COc1cc(N)c(Cl)cc1C(=O)NC1CCN(Cc2ccccc2)CC1,Potency,[7],inactive
same,Potency,[1],12.6 µM (active)
same,outcome,[4],inactive
same,Potency,[8],0.0126 µM (active)
same,outcome,[2],inactive

# — PubChem BioAssay (NCATS)
